In PubChem BioAssay AID652115 (Broad Institute, 2013):
Among all 330,000 compounds or so, about 3,800 (1.2%) were called active. The entries come from a sample that favours actives as a whole. A number with no mark means an inactive call. Rule as the data show it: active = inhibition above about 15%; inconclusive = no clear call, values can overlap the other calls; inactive = below that.

Target: NAD-dependent protein deacylase sirtuin-5, mitochondrial (Homo sapiens) (UniProt Q9NXA8)
Assay: SIRT5 desuccinylase inhibitors, primary screen, biochemical, fluorescence imaging, single point, set 5 (AID 652115)
Details: Purified SirT5, succinyl-peptide AMC, trypsin-coupled fluorescence; at 15 µM; active compounds read high

Chain of NAD-dependent protein deacylase sirtuin-5, mitochondrial (Homo sapiens) (Q9NXA8 whole entry, looked up): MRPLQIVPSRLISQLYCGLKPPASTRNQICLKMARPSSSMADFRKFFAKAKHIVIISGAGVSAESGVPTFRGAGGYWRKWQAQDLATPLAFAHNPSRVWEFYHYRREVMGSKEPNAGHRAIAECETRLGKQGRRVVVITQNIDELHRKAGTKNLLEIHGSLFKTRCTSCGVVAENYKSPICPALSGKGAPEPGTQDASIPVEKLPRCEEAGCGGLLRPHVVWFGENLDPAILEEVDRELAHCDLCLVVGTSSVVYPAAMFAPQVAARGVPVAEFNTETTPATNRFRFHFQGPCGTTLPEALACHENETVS

SMILES	inhibition
O=C(C1CCC1)N1CC(=O)N2[C@H](C1)[C@@H](c1ccc(-c3ccccc3F)cc1)[C@@H]2CO	3.28%
C[C@@H]1CCCCO[C@@H](CN(C)Cc2ccc3c(c2)OCO3)[C@@H](C)CN([C@@H](C)CO)C(=O)c2cc(NC(=O)Nc3ccccc3)ccc2O1	0.341%
CN(C)C(=O)[C@@H]1[C@@H](CO)[C@@H]2Cn3c(ccc(-c4ccccc4)c3=O)[C@@H]2N1CCC(F)(F)F	0.07%
O=C1NC(c2ccncc2)Nc2sc3c(c21)CCCC3 (stereo unspecified)	15.5% (active)
COCC(=O)N1CC(=O)N2[C@H](CO)[C@@H](c3ccc(C#CC4CCCCC4)cc3)[C@@H]2C1	-3.9%
COCC#Cc1cnc2c(c1)C(=O)N([C@H](C)CO)C[C@H](C)[C@H](CN(C)C(=O)CCN1CCCCC1)O2	9.41%
COc1cc(/C=C2/C(=O)NN(c3cccc(Cl)c3)C2=O)cc(Br)c1O	9.45%
Cc1ccc(NS(=O)(=O)c2ccc(N/N=C/c3ccccc3OCC(=O)O)c([N+](=O)[O-])c2)c(C)c1	-2.15%
Cn1cnc(CCNC(=O)C[C@@H]2CC[C@@H]3[C@H](COC[C@@H](O)CN3C(=O)Nc3ccccc3)O2)c1	15.8% (active)
C[C@H]1CN([C@@H](C)CO)C(=O)c2cc(C#CC3CCCC3)cnc2O[C@H]1CN(C)C(=O)c1ccncc1	5.96%
Cc1ccc(S(=O)(=O)N(C)C[C@H]2OCCCC[C@@H](C)Oc3ccc(NC(=O)Nc4ccc(F)cc4)cc3C(=O)N([C@@H](C)CO)C[C@H]2C)cc1	-2.04%
O=C(NC1CCCC1)[C@H]1[C@H](CO)[C@H]2Cn3c(ccc(-c4ccccc4F)c3=O)[C@@H]1N2C(=O)CC1CC1	-18.6%
CCN(c1ccccc1)S(=O)(=O)c1ccc2[nH]c(=O)[nH]c2c1	23.9% (active)
CCS(=O)(=O)N1CC(=O)N2[C@H](CO)[C@@H](c3ccc(C#CC4CCCC4)cc3)[C@@H]2C1	-0.752%
CNC(=O)C[C@@H]1CC[C@H]2[C@H](COc3ccc(NC(=O)c4cccc(OC)c4)cc3C(=O)N2C)O1	2.09%
CO[C@H]1O[C@H](CO)[C@@H](OC(=O)Nc2ccccc2-c2ccccc2)[C@H](OC(=O)Nc2ccccc2)[C@H]1OC(=O)Nc1ccccc1	8.45%
COc1ccc(NC(=O)N(C)C[C@H]2OCc3ccccc3-c3ccccc3C(=O)N([C@H](C)CO)C[C@@H]2C)cc1	1.71%

SMILES	inhibition
Cc1ccc(S(=O)(=O)N[C@@H]2CC[C@@H](CC(=O)O)O[C@@H]2CO)cc1	1%
CO[C@H]1CN(C)C(=O)c2ccc(NC(=O)c3cnccn3)cc2OC[C@H](C)N(C)C[C@@H]1C	0.983%
C[C@H]1CN([C@@H](C)CO)S(=O)(=O)c2ccc(C#CC3CCCC3)cc2O[C@H]1CN(C)C(=O)Cc1ccncc1	-0.107%
Clc1ccc(Nc2ccc3ccccc3n2)cc1	-0.101%
Cc1ccc(-c2cnc3c(c2)C(=O)N([C@H](C)CO)C[C@H](C)[C@@H](CN(C)C(=O)c2cccc(F)c2)O3)cc1	-11.3%
COc1ccc(CN(C)C[C@@H]2OCCCC[C@@H](C)Oc3ccc(NC(=O)Nc4ccc(C(F)(F)F)cc4)cc3C(=O)N([C@H](C)CO)C[C@H]2C)cc1	6.39%
C[C@@H]1CN([C@H](C)CO)C(=O)Cc2cc(NC(=O)Nc3ccc(F)cc3)ccc2O[C@@H]1CN(C)Cc1ccc2c(c1)OCO2	32.7% (active)
CC(C)NC(=O)N1[C@@H]2c3ccc(-c4ccc(F)cc4)c(=O)n3C[C@@H]2[C@@H](CO)[C@@H]1C(=O)N1CCOCC1	-2.98%
C[C@@H]1CN([C@@H](C)CO)C(=O)c2cc(/C=C/c3ccccc3)cnc2O[C@@H]1CN(C)C(=O)CN(C)C	-20%
Cc1nc(N2[C@H](CO)[C@H](c3ccccc3)[C@H]2CNCC2CCCCC2)sc1C	5.49%
Cc1ccc(C(=O)COC(=O)CCN2C(=O)C3C4CCC(C4)C3C2=O)cc1C (stereo unspecified)	-2.42%
COc1ccc(/C=C2\SC(=S)N(CC(=O)NNC(=O)c3ccncc3)C2=O)cc1	36.3% (active)
C[C@@H]1CN([C@H](C)CO)S(=O)(=O)c2ccc(/C=C/c3ccccc3)cc2O[C@@H]1CN(C)C(=O)Nc1ccc(F)cc1	0.2%
COc1ccc(S(=O)(=O)N(C)C[C@@H]2OCCCC[C@H](C)Oc3ccc(NC(=O)NC(C)C)cc3C(=O)N([C@@H](C)CO)C[C@@H]2C)cc1	0.637%
Cc1cccc(C(=O)NCc2nnc(SC(C)C(=O)Nc3nnc(C)s3)n2C)c1 (stereo unspecified)	21.7% (active)
O=C1/C(=C/c2ccc3c(c2)OCO3)CCC/C1=C\c1ccc2c(c1)OCO2	15.2% (active)
COC(=O)c1ccc(CSc2nnc(N)s2)o1	16% (active)
